Bioassay records deposited in PubChem by National Center for Advancing Translational Sciences (NCATS).
JMJD2A Tudor inh: blocks the human JMJD2A Tudor domain | O75164 | Potency, µM (doses to about 114 µM), for the others: top-dose activity change, negative = inhibition, hits mostly inhibitors | AlphaScreen JMJD2A-Tudor / H3K4me3 peptide binding | hit rate 4.4% among 390,000; further: on the % scale 0 is the no-effect control and ±100 the full control effect; nearly all actives have a fitted effect of over 50% in size
BAZ2B inh: BAZ2B (human) inhibition | hit rate 4.4% among 360,000 | Potency, µM (series often up to 114 µM), for the others: top-dose activity change, negative = inhibition, actives largely listed as inhibitors | AID 504333 | AlphaScreen BAZ2B-H3K14Ac peptide displacement; further: on the % scale 0 is the no-effect control and ±100 the full control effect; nearly all actives have a fitted effect of over 60% in size
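Complex of BAZ2B and biotin-H3K14Ac (50 nM apiece) forms over 30 min at RT, then faces library compounds up to 110 uM for another 30 min; AlphaScreen beads added, 20 min dark incubation, luminescence read.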
G9a inh: inhibitors of human histone lysine methyltransferase G9a; G9a H3K9 monomethylation, AlphaScreen, 2 h; AID 504332; Potency, µM (doses to about 102 µM), for inactives: top-dose activity, negative = inhibition, actives largely listed as inhibitors; hit rate 8.8% among 350,000; further: on the % scale 0 is the no-effect control and ±100 the full control effect; nearly all actives have a fitted effect of over 75% in size
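G9a (20 nM) preincubated 15 min RT with compounds, then 500 nM biotinylated H3K9 peptide and 20 uM SAM added; 2 h RT reaction. Monomethyl-H3K9 product detected by AlphaScreen with anti-H3K9me1 antibody, streptavidin donor and anti-rabbit IgG acceptor beads.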
Sfp inh: inhibitors of Bacillus subtilis Sfp phosphopantetheinyl transferase; Q9F4F7; hit rate 3.5% among 310,000; Potency, µM, for the others: largest response in the series, negative = inhibition, hits mostly inhibitors; Biochemical Sfp PPTase activity, qHTS; AID 1490;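 further: the enzyme is Sfp with the accession as filed and its product quenches rhodamine fluorescence; 0% = enzyme reaction without inhibitor and -100% = no enzyme wells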
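Fluorescence-quenching assay with 15 nM Sfp, 5 uM rhodamine-CoA and 12.5 uM BHQ-2-labelled ybbR peptide in pH 7.6 Hepes/MgCl2 buffer. Enzyme was pre-incubated with compound for 15 min at room temperature. Rate was taken from the 30-min fluorescence change (525/598 nm).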
TDP1 inh: inhibitors of human tyrosyl-DNA phosphodiesterase TDP1 | AID 485290 | Potency, µM (highest dose often 130 µM), for the others: at the highest dose activity change, negative = inhibition, usual class: inhibitors | recombinant TDP1, AlphaScreen DNA substrate cleavage | Q9NUW8 | hit rate 0.28% among 350,000; further: on the % scale 0 is the no-effect control and ±100 the full control effect; nearly all actives have a fitted effect of over 40% in size
Target sequence (Q9NUW8 whole entry, looked up): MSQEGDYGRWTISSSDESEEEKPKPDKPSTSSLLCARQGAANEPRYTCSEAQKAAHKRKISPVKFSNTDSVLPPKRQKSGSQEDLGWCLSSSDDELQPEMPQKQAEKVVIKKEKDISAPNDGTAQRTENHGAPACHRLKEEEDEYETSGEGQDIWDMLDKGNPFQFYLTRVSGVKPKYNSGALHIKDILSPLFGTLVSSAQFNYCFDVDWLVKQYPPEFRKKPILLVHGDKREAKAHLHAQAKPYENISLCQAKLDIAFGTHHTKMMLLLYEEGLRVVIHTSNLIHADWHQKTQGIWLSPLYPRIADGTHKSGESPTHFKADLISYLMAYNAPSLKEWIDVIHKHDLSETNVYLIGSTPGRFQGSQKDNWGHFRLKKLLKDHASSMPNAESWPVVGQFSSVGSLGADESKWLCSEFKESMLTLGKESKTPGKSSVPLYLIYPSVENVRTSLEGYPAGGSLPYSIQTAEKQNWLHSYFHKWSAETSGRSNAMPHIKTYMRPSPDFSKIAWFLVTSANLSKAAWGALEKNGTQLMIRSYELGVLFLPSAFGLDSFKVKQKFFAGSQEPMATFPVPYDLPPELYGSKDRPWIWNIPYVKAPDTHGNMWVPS
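AlphaScreen read-out: signal falls as enzyme removes the 3' tyrosine-FITC from a 5'-biotinylated DNA oligo (15 nM, 5 min, RT). Enzyme was E. coli-made recombinant Tdp1 at 1 nM, exposed to compound for 15 min beforehand; beads 10 ug/ml, 10 min.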
HP1b chromo inh: inhibitors of HP1-beta chromodomain binding to methylated histone tails; AlphaScreen HP1-beta / biotin-H3K9me3 peptide binding; Potency, µM (titrated, usually from 114 µM), for the others: at the top dose activity change, negative = inhibition, usual class: inhibitors; AID 540317; hit rate 0.56% among 390,000; further: nearly all actives have a fitted effect of over 70% in size
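AlphaScreen: HP1-beta (50 nM) preformed 30 min with biotin-H3(1-18)K9me3 peptide (50 nM) in PBS pH 7.4, 0.01% Tween-20. Compound added for 30 min at RT, then streptavidin donor/nickel chelate acceptor beads (10 ug/mL) for 30 min.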
* = called active by the depositor; [ ] = remark or other dose. A selection: hits, their analogues and other compounds. The true share with any hit is near 12%. The call rests on the fitted dose curve; in most records, active means well fitted curve in the direction sought with a large enough effect; inconclusive means small, poorly fitted or top-dose-only effect, or another doubt; inactive means no such curve, though single readings can be large; an effect the other way counts as inactive or inconclusive. Potency means the concentration at half of the fitted maximal effect.

For COC(=O)c1sc2nc(-c3ccccc3)nc(N3CCN(C)CC3)c2c1C the results were JMJD2A Tudor inh inconclusive, BAZ2B inh inconclusive, G9a inh inconclusive, Sfp inh 50.1µM*, TDP1 inh 4.3% and HP1b chromo inh -4.7%.
For Cc1cccc2cc3c(N)c(C(=O)N4CCc5ccccc54)sc3nc12 the results were JMJD2A Tudor inh -21.7%, BAZ2B inh -6.8%, G9a inh 1.41µM*, Sfp inh 0.6%, TDP1 inh 1.1% and HP1b chromo inh 24.6%.
`COc1ccc(C2Nc3ccccc3C(=O)N2Cc2ccco2)cc1COc1c(C)cccc1C` (centres undefined) gave JMJD2A Tudor inh inconclusive, TDP1 inh 0.0% and HP1b chromo inh 38.2%.
Screening c1ccc(CNc2nc(-c3cccnc3)cs2)cc1 returned JMJD2A Tudor inh inconclusive, BAZ2B inh inconclusive, G9a inh 50.1µM*, Sfp inh 35.5µM*, TDP1 inh 0.0% and HP1b chromo inh 16.7%.
Screening COc1cc(C)ccc1S(=O)(=O)NC1CC(C)(C)NC(C)(C)C1 returned JMJD2A Tudor inh -9.6%, BAZ2B inh 3.2%, Sfp inh 17.8% and HP1b chromo inh 36.2%.
O=C(/C=C/c1ccccc1Cl)Nc1ccc2c(c1)C(=O)NC2=O was read as JMJD2A Tudor inh inconclusive, BAZ2B inh 70.8µM*, G9a inh 25.1µM*, Sfp inh -12.7%, TDP1 inh -10.5% and HP1b chromo inh inconclusive.
For N#Cc1nc(-c2cccs2)oc1NCC1CCCO1 (centres undefined) the results were JMJD2A Tudor inh -13.8%, BAZ2B inh 1.2%, G9a inh 20.5%[12.7 µM], Sfp inh 12.6%, TDP1 inh 4.6% and HP1b chromo inh 21.8%.
`CCn1c(=O)c2cc(C(=O)N3CCN(c4cccc(OC)c4)CC3)sc2c2ccccc21` gave JMJD2A Tudor inh -33.3%, BAZ2B inh -31.1%, G9a inh -37.6%[59 µM], TDP1 inh 10.4% and HP1b chromo inh 2.5%.
For CCOC(=O)C1=C(CN2CCN(c3ccc(OC)cc3)CC2)NC(=O)NC1c1ccc(OC)cc1 (centres undefined) the results were JMJD2A Tudor inh 56.2µM*, BAZ2B inh 39.8µM*, G9a inh 11.2µM*, TDP1 inh 9.9% and HP1b chromo inh -37.8%.
For CCOc1ccccc1-n1nnnc1SCC(=O)OC the results were JMJD2A Tudor inh -5.4%[57.1 µM], BAZ2B inh 2.9%, G9a inh 6.1%, Sfp inh 19.4%, TDP1 inh -2.5% and HP1b chromo inh 30.4%.
Screening CCN(CC)c1ccc(NC(=O)c2sc3nc4c(cc3c2N)CN(C)CC4)cc1 returned JMJD2A Tudor inh -34.7%, BAZ2B inh inconclusive, G9a inh inconclusive, TDP1 inh 7.1% and HP1b chromo inh 17.4%.
Fc1ccc(-c2csc(=Nc3cccc(C(F)(F)F)c3)n2Cc2ccc3c(c2)OCO3)cc1 was read as JMJD2A Tudor inh -32.8%, BAZ2B inh inconclusive, G9a inh inconclusive, TDP1 inh 3.2% and HP1b chromo inh -6.8%.
Screening CCCCCSc1nnc2c(n1)OC(c1cccn1C)N(C(C)=O)c1ccccc1-2 (centres undefined) returned JMJD2A Tudor inh 28.2µM*, BAZ2B inh inconclusive, G9a inh inconclusive, Sfp inh -1.9%, TDP1 inh 7.8% and HP1b chromo inh inconclusive.
CCCCC(=O)NC(=S)Nc1nnn(CCC)n1 was read as JMJD2A Tudor inh 3.55µM*, BAZ2B inh 70.8µM*, G9a inh 10µM*, Sfp inh 14.1µM*, TDP1 inh 1.6% and HP1b chromo inh -1.7%.
Screening CCCCNC(=O)CCCn1c(=O)c2ccccc2n(Cc2cccc(Cl)c2)c1=O returned JMJD2A Tudor inh -8.2%, BAZ2B inh -2.5%, G9a inh -33.8%[59 µM], TDP1 inh -2.7% and HP1b chromo inh 29.4%.
`CC1(C)Cc2ccccc2-c2n[nH]c(=S)n21` gave JMJD2A Tudor inh 3.16µM*, BAZ2B inh -16.2%, G9a inh 12.6µM*, Sfp inh 44.7µM*, TDP1 inh 2.4% and HP1b chromo inh -1.9%.
`O=c1c2ccccc2nnn1CSc1nnc(COc2ccc(Cl)cc2)n1Cc1ccco1` gave JMJD2A Tudor inh inconclusive, BAZ2B inh inconclusive, G9a inh 16.0%[0.0925 µM], Sfp inh -25.1%, TDP1 inh 5.8% and HP1b chromo inh -12.5%.
`Cc1cccc(N2CCN(CC(=O)Nc3ccccc3[N+](=O)[O-])CC2)c1C` gave JMJD2A Tudor inh -18.4%, BAZ2B inh -4.8%, G9a inh 23.9%, Sfp inh 0.3%, TDP1 inh 9.8% and HP1b chromo inh 1.2%.
`CCC(CC)c1nnc(NC(=O)CCc2ccc(OC)cc2)s1` gave JMJD2A Tudor inh -17.0%, BAZ2B inh inconclusive, G9a inh inconclusive, Sfp inh 44.7µM* and HP1b chromo inh 23.6%.
CCCCC1=CC2=C(OC(C)=O)C(=O)C(C)(OC(=O)C3CCCC3)C(=O)C2=CO1 (centres undefined) was read as Sfp inh -13.1% and TDP1 inh -10.0%.
COc1cc(O)oc1C=Nc1ccc(Oc2ccccc2)cc1 was read as JMJD2A Tudor inh inconclusive, BAZ2B inh inconclusive, G9a inh 44.7µM*, Sfp inh -14.4%, TDP1 inh 5.9% and HP1b chromo inh 1.2%.
CC(=O)CNc1ccc(S(=O)(=O)N/N=C/c2ccccc2)cc1 was read as JMJD2A Tudor inh -4.2%, BAZ2B inh -16.2%, G9a inh 6.31µM*, Sfp inh -4.1%, TDP1 inh 6.5% and HP1b chromo inh 53.7%.
For O=C(COC(=O)c1ccccn1)c1ccc([N+](=O)[O-])cc1 the results were JMJD2A Tudor inh 25.1µM*, BAZ2B inh 11.2µM*, G9a inh 11.2µM*, Sfp inh inconclusive, TDP1 inh 7.1% and HP1b chromo inh 29.2%.
COc1cc(/C=C2\C(C)=C(C#N)c3nc(N)c(C#N)c(C)c32)ccc1OCC(=O)O was read as JMJD2A Tudor inh -31.2%, BAZ2B inh 56.2µM*, G9a inh 25.1µM*, Sfp inh inconclusive, TDP1 inh 5.0% and HP1b chromo inh 5.9%.
COc1cccc(C(=O)N2CCc3c([nH]c4ccccc34)C2c2ccc(SC)cc2)c1 (centres undefined) was read as JMJD2A Tudor inh inconclusive, BAZ2B inh -1.3%, G9a inh inconclusive, TDP1 inh 5.4% and HP1b chromo inh 11.8%[57 µM].
CCOc1ccc(NC(=O)N(Cc2c[nH]c3ccccc23)C2CCCCC2)cc1 was read as JMJD2A Tudor inh -18.3%, G9a inh 8.0%[59 µM], TDP1 inh 2.3% and HP1b chromo inh 11.0%.
`CC[N+](CC)(CC)CCOc1ccc(/C=C/c2ccccc2)cc1` gave JMJD2A Tudor inh inconclusive, BAZ2B inh 56.2µM*, G9a inh 8.9%[59 µM], Sfp inh -14.6%, TDP1 inh 6.1% and HP1b chromo inh 12.9%.
C=CCNC(=O)C1CCN(S(C)(=O)=O)CC1 was read as JMJD2A Tudor inh -12.9%, BAZ2B inh -0.6%, G9a inh -23.5%, Sfp inh -0.6%, TDP1 inh 1.9% and HP1b chromo inh 34.6%.
